Source: PubChem BioAssay (The Scripps Research Institute Molecular Screening Center)
SRC3 TRFRET art: TR-FRET detection interference compounds, artefact control for PPARgamma SRC-3 recruitment agonists, biochemical, TR-FRET ratio. TR-FRET artefact counter-screen, PPARgamma/SRC-3 format; stronger effect = higher value. TR-FRET ratio at 8 µM. hit rate 0.39% among 99,000. AID 1048, 2008
PPARg SRC-2 ag: agonists of PPARg-SRC-2 recruitment, primary screen, biochemical, HTS. hit rate 0.34% among 200,000. activation, % at 8 µM. AID 1032, 2008. Peroxisome proliferator-activated receptor gamma (Homo sapiens), P37231. PPARgamma LBD-SRC-2 recruitment; in the data active means activation above about 22%;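 further: 0% = vehicle and 100% = reference agonist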
Target sequence (P37231 whole entry, looked up, the tested form may be a part): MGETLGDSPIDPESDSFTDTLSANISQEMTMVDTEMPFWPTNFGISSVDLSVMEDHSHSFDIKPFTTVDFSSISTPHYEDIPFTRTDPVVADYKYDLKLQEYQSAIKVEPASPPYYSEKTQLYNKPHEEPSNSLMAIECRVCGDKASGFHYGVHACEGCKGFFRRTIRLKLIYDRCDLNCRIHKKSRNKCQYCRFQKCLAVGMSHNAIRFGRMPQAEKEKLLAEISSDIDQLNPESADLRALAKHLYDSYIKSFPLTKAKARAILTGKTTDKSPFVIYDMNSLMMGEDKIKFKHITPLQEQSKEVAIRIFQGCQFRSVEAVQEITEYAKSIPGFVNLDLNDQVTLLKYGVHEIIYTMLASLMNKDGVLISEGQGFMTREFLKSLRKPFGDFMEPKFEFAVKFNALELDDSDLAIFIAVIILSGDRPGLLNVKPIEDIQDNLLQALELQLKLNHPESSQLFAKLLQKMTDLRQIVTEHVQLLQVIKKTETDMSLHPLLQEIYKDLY
SRC2 TRFRET art: TR-FRET signal artefacts, primary screen, artefact control for PPARgamma SRC-2 agonist project, biochemical; TR-FRET artefact counter-screen; stronger effect = higher value; TR-FRET ratio at 8 µM; hit rate 0.4% among 200,000
PPARg SRC3 recr: PPARgamma agonists recruiting SRC-3 coactivator, primary screen, biochemical. biochemical PPARgamma/SRC-3 coactivator recruitment assay. hit rate 0.26% among 200,000. Peroxisome proliferator-activated receptor gamma (Homo sapiens), P37231. activation, % at 8 µM; in the data active means activation above about 23%;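 further: 0% = DMSO and 100% = reference agonist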
PPARg SRC1 recr: PPARgamma agonists recruiting SRC-1 coactivator, primary screen, biochemical; Peroxisome proliferator-activated receptor gamma (Homo sapiens), P37231; PPARgamma-SRC-1 coactivator recruitment biochemical assay; activation, % at 8 µM; hit rate 0.41% among 200,000; AID 631, 2007; in the data active means activation above about 19%;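 further: 0% = DMSO and 100% = reference agonist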
SRC1 TRFRET art: TR-FRET detection interference compounds, primary screen, artefact control for PPARgamma SRC-1 recruitment agonists, biochemical, TR-FRET emission ratio | hit rate 0.34% among 99,000 | TR-FRET ratio at 8 µM | AID 1051, 2008 | TR-FRET detection artefact counter-screen; stronger effect = higher value; in the data active means TR-FRET ratio above about 2300
An asterisk follows results filed as active; · = no result given. This is a sample that favours compounds with a hit; in the whole collection about 0.9% have one here. Unless noted, no stated cut-off is given here; in the data, active means TR-FRET ratio above about 2000; inactive means the rest.

SMILES | SRC3 TRFRET art | PPARg SRC-2 ag | SRC2 TRFRET art | PPARg SRC3 recr | PPARg SRC1 recr | SRC1 TRFRET art
Cc1ccc(S(=O)(=O)C2(C(=O)N3CCCCC3C)CC2)cc1 (configuration not stated) | · | -2 | 1517 | 3 | -3 | ·
Cc1ccc(N2C(=O)CSC2c2cccs2)cc1 (configuration not stated) | · | 5 | 1646 | 12 | -3 | ·
Cc1nc2ccccn2c1C(=O)NNS(=O)(=O)c1ccc(C(C)(C)C)cc1 | 1535 | 0 | 1442 | 1 | -6 | 1892
Cc1ccc2nc(SCC(=O)NCc3cccs3)c(C#N)cc2c1 | · | 1 | 1428 | -6 | 42* | ·
O=C1Nc2ccc(Cl)cc2C12Nc1ccccc1-c1nnc(SCc3ccccc3F)nc1O2 (configuration not stated) | 1748 | 18 | 1786 | 11 | 14 | 2406*
O=c1c(-c2n[nH]c(=S)n2-c2ccccc2)cccn1Cc1cccc(Cl)c1 | 1865 | 12 | 1986* | 6 | 16 | 2294
Cc1cc(SCC(=O)Nc2cccc(S(=O)(=O)N3CCOCC3)c2)nc2ccccc12 | 2197* | -4 | 1663 | 3 | 1 | 2263
C#CCSc1nnc(-c2ccccc2)c(=O)[nH]1 | · | 22* | 1756 | 9 | 4 | ·
COc1ccc(NC(=O)NCc2ccc3c(c2)OCO3)cc1 | 1563 | 5 | 1486 | -1 | -1 | 1783
CCN(CC)S(=O)(=O)c1cccc(NC(=O)COC(=O)c2n[nH]c(=O)c3ccccc23)c1 | 1541 | 8 | 1961 | 6 | 22* | 1936
COC(=O)c1ccc(C(=O)OC)c(NC(=O)CCC(=O)O)c1 | · | 3 | 1558 | -7 | 7 | ·
c1ccc(-c2oc3ncnc(NCCCN4CCOCC4)c3c2-c2ccccc2)cc1 | · | 1 | 1628 | 7 | 24* | ·
COc1ccc(Nc2ccc(Nc3ccc(OC)cc3)nn2)cc1 | 1723 | 18 | 1769 | 14 | 13 | 2360*
Cn1ccnc1SCC(=O)Nc1cccc(S(=O)(=O)N2CCCCCC2)c1 | 1653 | 6 | 1896 | 6 | 7 | 1996
Cc1ccccc1OCc1nc2ccccc2[nH]1 | 1739 | 2 | 1505 | -1 | 3 | 1770
Cc1ccccc1NC(C)C(=O)N/N=C/c1ccccc1OCc1cccc(Br)c1 (configuration not stated) | · | 2 | 1387 | 0 | -2 | ·
O=C(COc1ccc2ccccc2c1)Nc1ccc(S(=O)(=O)N2CCCCCC2)cc1 | · | 18 | 2073* | 0 | 3 | ·
Cc1ccc(/C(O)=C2\C(=O)C(=O)N(c3cc(C)on3)C2c2cccc(Cl)c2)cc1 (configuration not stated) | · | 3 | 1632 | 11 | 15 | ·
Cc1nc(N2CCCCC2C)c2c(C)c(C(=O)Nc3cccc(C(F)(F)F)c3)sc2n1 (configuration not stated) | 1608 | 8 | 1633 | 4 | 13 | 2035
CSc1ccccc1NC(=O)c1cc(-c2cccnc2)nc2ccc(Br)cc12 | 2157* | 3 | 1531 | 9 | 8 | 1916
Cc1nc(N2CCN(S(=O)(=O)c3ccc(F)cc3)CC2)c2c(-c3cccs3)csc2n1 | 2853* | -7 | 2641* | 0 | -2 | 3173*
O=C(CSc1ncccc1-c1nc2ccccc2[nH]1)N1CCc2ccccc21 | 3407* | -8 | 2650* | 2 | 5 | 2802*
COc1ccc(CC(=O)NCc2nnc(SCC(=O)Nc3ccccc3)n2C)cc1 | 1639 | 8 | 1582 | 1 | 7 | 1814
CCOC(=O)c1c(NC(=O)C2=C(C)NC(=S)NC2c2ccc(C)cc2)sc(C)c1C (configuration not stated) | 1630 | 3 | 1494 | 2 | 16 | 2914*
O=C(NC1CCCCC1)c1cccnc1C(=O)O | · | -1 | 1435 | 1 | -10 | ·
O=C(O)c1ccc2c(c1)C(=O)N(Cc1ccccc1)C2=O | · | -10 | 1487 | 6 | -5 | ·
Cc1cc2cc(CNC(=O)Nc3ccc(Cl)c(Cl)c3)ccc2n1C | 1886 | 10 | 1781 | 8 | 7 | 2614*
